# Measured values reported in PubChem BioAssay.
# A number with no mark means an inactive call. For some assays here: Results with a measured potency or affinity are listed apart. The source made the active and inactive calls. Unless noted, the rule behind the calls is not given here.
# Experiments:
# [1] = antimalarial activity against Dd2 strain (AID 2302;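 active = growth inhibition above 50% at the single 2 µM test dose, taken to imply half-maximal potency below 2 µM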;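 note: 0% = DMSO untreated growth and 100% = chloroquine plus artemisinin killed control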); details: P. falciparum Dd2 in RBCs, LDH growth readout, 72 h; at 2 µM; stronger effect = higher value
# [2] = human hepatoma cell viability loss – ATP luminescence, cytotoxicity control for P. falciparum antimalarial project, primary screen (AID 2303;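 active = inhibition above 50%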;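 note: 0% = DMSO wells and 100% = digitonin-killed cells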); details: HepG2 viability, 24-48 h, at 10 µM, stronger effect = higher value
# [3] = molecular target: L-lactate dehydrogenase (Plasmodium falciparum (isolate CDC / Honduras)) (UniProt Q27743); assay: PfLDH activity inhibition – cell lysate, 3D7 strain, counter-screen for P. falciparum growth inhibition project (AID 2304);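 note: 0% = vehicle and 100% = reference inhibitor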; details: P. falciparum 3D7 crude extract, LDH APAD/NBT absorbance; at 2 µM; stronger effect = higher value
# [4] = inhibition of 3D7 malaria parasite growth – strain 3D7 (AID 2306);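 note: 0% = DMSO wells and 100% = chloroquine plus artemisinin control wells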; details: P. falciparum 3D7 erythrocytic growth, LDH absorbance, 72 h; at 2 µM; stronger effect = higher value
# [5] = molecular target: Calcium-dependent protein kinase 1 (Plasmodium falciparum (isolate 3D7)) (UniProt P62344); assay: PfCDPK1 kinase inhibitors, biochemical, TCAMS library (AID 1159585; cut-off not given, nearly all actives have IC50 up to about 0.98 µM;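 note: inhibitors leave more ATP so luminescence rises with inhibition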); details: recombinant PfCDPK1, Kinase-Glo ATP depletion luminescence
# [6] = molecular target: Plasmodium falciparum protein kinase 6 (PK6, PF3D7_1337100) (UniProt Q8IDW1); assay: PfPK6 kinase inhibitors, biochemical, TCAMS library (AID 1159586); details: recombinant PfPK6, Kinase-Glo ATP depletion luminescence
# [7] = molecular target: Protein kinase 7 (PK7), Plasmodium falciparum 3D7 (PF3D7_0213400) (UniProt Q7YTF7); assay: inhibition of Plasmodium PK7 catalytic activity – biochemical, TCAMS antimalarial set, Kinase-Glo luminescence (AID 1159587); details: recombinant PfPK7, Kinase-Glo ATP depletion luminescence
# [8] = molecular target: Calcium-dependent protein kinase 4 (Plasmodium falciparum (isolate 3D7)) (UniProt Q8IBS5); assay: PfCDPK4 kinase inhibitors, biochemical, TCAMS library (AID 1159588; cut-off not given, nearly all actives have IC50 up to about 0.91 µM); details: recombinant PfCDPK4, Kinase-Glo ATP depletion luminescence
# Calcium-dependent protein kinase 4 (Plasmodium falciparum (isolate 3D7)), sequence (Q8IBS5 whole entry, looked up): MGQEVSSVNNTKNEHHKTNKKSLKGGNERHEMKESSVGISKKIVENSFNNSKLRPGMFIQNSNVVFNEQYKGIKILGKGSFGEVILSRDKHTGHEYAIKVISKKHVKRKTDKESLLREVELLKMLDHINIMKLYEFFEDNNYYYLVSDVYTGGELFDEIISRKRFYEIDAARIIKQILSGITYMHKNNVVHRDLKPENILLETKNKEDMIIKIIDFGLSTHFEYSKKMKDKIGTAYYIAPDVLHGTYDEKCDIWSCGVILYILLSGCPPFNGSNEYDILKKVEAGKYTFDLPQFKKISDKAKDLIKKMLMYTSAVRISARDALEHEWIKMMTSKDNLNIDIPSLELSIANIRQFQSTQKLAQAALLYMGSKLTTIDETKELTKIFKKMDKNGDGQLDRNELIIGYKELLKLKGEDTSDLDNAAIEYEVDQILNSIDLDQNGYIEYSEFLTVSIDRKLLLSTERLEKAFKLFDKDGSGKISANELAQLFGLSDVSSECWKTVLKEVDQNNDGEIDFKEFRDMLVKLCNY
# Plasmodium falciparum protein kinase 6 (PK6, PF3D7_1337100), sequence (Q8IDW1 1-305): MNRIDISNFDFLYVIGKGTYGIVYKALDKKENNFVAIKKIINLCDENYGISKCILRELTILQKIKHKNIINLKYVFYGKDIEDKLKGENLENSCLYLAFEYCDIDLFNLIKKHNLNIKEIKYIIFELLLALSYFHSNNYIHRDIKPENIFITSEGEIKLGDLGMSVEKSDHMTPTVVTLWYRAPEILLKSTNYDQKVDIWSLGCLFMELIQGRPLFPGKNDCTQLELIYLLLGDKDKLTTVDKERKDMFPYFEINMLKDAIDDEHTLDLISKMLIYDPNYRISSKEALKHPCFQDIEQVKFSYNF
# Protein kinase 7 (PK7), Plasmodium falciparum 3D7 (PF3D7_0213400), sequence (Q7YTF7 1-343): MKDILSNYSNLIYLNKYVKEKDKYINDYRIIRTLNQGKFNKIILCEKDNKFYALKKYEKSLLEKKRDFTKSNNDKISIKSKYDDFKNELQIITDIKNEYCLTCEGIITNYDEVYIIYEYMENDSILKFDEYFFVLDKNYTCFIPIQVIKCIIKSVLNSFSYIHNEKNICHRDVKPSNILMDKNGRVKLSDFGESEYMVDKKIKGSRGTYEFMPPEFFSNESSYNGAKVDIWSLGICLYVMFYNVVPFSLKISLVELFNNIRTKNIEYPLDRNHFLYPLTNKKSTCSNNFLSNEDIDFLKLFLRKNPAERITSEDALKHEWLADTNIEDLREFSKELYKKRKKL
# Calcium-dependent protein kinase 1 (Plasmodium falciparum (isolate 3D7)), sequence (P62344 whole entry, looked up): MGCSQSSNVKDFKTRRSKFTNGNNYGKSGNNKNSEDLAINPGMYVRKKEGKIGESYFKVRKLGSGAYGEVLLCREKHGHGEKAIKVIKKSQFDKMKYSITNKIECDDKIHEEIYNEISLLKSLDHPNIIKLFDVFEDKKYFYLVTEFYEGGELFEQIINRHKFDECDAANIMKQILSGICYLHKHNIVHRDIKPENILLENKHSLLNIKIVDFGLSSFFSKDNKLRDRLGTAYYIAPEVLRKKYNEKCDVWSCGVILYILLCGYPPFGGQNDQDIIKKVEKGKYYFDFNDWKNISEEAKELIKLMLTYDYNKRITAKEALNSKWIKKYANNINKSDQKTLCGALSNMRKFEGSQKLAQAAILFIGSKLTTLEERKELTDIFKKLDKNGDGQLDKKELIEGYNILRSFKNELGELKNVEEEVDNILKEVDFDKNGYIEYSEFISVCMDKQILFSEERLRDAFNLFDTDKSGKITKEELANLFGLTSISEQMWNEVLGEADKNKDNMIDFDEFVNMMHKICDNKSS
# L-lactate dehydrogenase (Plasmodium falciparum (isolate CDC / Honduras)), sequence (Q27743 whole entry, looked up): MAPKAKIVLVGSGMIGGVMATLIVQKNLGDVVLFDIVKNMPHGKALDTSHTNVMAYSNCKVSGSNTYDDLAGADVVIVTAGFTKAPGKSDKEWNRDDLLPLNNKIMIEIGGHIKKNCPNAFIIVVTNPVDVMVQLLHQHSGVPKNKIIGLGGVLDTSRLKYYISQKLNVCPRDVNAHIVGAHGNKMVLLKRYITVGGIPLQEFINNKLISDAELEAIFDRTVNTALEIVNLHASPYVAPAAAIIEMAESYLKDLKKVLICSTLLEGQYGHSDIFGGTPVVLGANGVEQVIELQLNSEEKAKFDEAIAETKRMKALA
SMILES,growth inhibition [1],inhibition [2],inhibition [3],growth inhibition [4],outcome [5],outcome [6],outcome [7],outcome [8]
Cn1ccnc1CNC(=O)c1ccc(-c2cccc(-c3nc4ccc(C(F)(F)F)cc4[nH]3)c2)cc1,80% (active),20%,3%,101% (active),inactive,inactive,inactive,inactive
O=C(Nc1ccccc1Br)N[C@@H]1CCN(c2ccnc3ccccc23)C1,90% (active),25%,2%,91% (active),inactive,inactive,inactive,inactive
Cc1cccc2[nH]c(-c3cccc(-c4ccc(CNCc5ccc(S(C)(=O)=O)cc5)cc4)c3)nc12,98% (active),8%,6%,101% (active),inactive,inactive,inactive,inactive
Cc1ccc(NC(=O)C(C)Sc2n[nH]c(-c3ccccc3Br)n2)cc1 (stereo not given),90% (active),2%,-4%,89% (active),inactive,inactive,inactive,inactive
CCCCCC(NCCCC)c1ccc(OCCOc2ccc(C(CCCCC)NCCCC)cc2)cc1 (stereo not given),96% (active),99% (active),-2%,88% (active),inactive,inactive,inactive,inactive
CCC[C@]1(C)CSc2ccccc2[C@@H](c2ccccc2)N1,2%,60% (active),-3%,87% (active),inactive,inactive,inactive,inactive
c1ccc(CCNCc2cccc(-c3ccccc3CNCc3ccc4c(c3)OCO4)c2)nc1,80% (active),41%,-2%,90% (active),inactive,inactive,inactive,inactive
O=C(NCCCCN1CCN(c2cccc3c2CCCC3)CC1)c1ccc(NC(=O)c2ccc(Cl)cc2)cc1,85% (active),35%,3%,101% (active),inactive,inactive,inactive,inactive
COCCNc1nc(N2CCC(CNC(=O)c3ccc(-c4ccc(C(=O)N(C)C)cc4C)cc3)CC2)nc2cc(OC)c(OC)cc12,97% (active),12%,3%,98% (active),inactive,inactive,inactive,inactive
Nc1nc(Nc2ccc(Cl)cc2)nc2ccccc12,21%,6%,-2%,101% (active),inactive,inactive,inactive,inactive
O=C(Cc1cnc[nH]1)Nc1ccc(-c2ccc(-c3nc4ccc(C(F)(F)F)cc4[nH]3)s2)cc1,99% (active),48%,0%,101% (active),inactive,inactive,inactive,inactive
CC(C)COc1ccc(Cl)cc1Cc1nc(-c2nc3ccc(CN4CCCCC4)cc3[nH]2)co1,70% (active),49%,-4%,101% (active),inactive,inactive,inactive,inactive
COC(=O)[C@@H](NC(=O)[C@@H](Nc1ccc(C#N)c2ccccc12)C(C)(C)C)c1ccc(O)cc1,74% (active),-4%,1%,101% (active),inactive,inactive,inactive,inactive
CC1CN(Cc2ccc(-c3ccc(-c4nc5ccc(F)cc5[nH]4)cc3)cc2)CC(C)O1 (stereo not given),93% (active),40%,-1%,96% (active),inactive,inactive,inactive,inactive
CCCCCCC(N)c1ccc(OCCCOc2ccc(C(N)CCCCCC)cc2)cc1 (stereo not given),70% (active),100% (active),1%,88% (active),inactive,inactive,inactive,inactive
Cc1cccc2[nH]c(-c3cccc(-c4ccc(NC(=O)c5ccc(=O)[nH]n5)cc4)c3)nc12,27%,18%,1%,101% (active),inactive,inactive,inactive,inactive
CC(C)N1CCN(c2ccc(OCCCCN3CCN(c4cccc(Cl)c4Cl)CC3)cc2Cl)CC1,34%,63% (active),-1%,89% (active),inactive,inactive,inactive,inactive
Cc1ccc2c(c1)NC[C@@]21CCN(C[C@@H](O)C2CCN(c3cc(C#N)ccn3)CC2)C[C@@H]1C,79% (active),28%,-2%,90% (active),inactive,inactive,inactive,inactive
O=C(Nc1ccc(S(=O)(=O)N2CCCCC2)cc1)c1cc(-c2ccccc2O)n[nH]1,81% (active),13%,-2%,94% (active),inactive,inactive,inactive,inactive
COc1cccc(CCNc2nc(NCc3ccccc3)c3cc(OC)c(OC)cc3n2)c1,99% (active),20%,-6%,100% (active),inactive,inactive,inactive,inactive

SMILES,growth inhibition [1],inhibition [2],inhibition [3],growth inhibition [4],outcome [5],outcome [6],outcome [7],outcome [8]
CCC(COCc1ccc(Cl)cc1)N(C)CCN(C)C(CC)COCc1ccc(Cl)cc1 (stereo not given),78% (active),89% (active),-5%,95% (active),inactive,inactive,inactive,inactive
CCc1cc2c(Sc3nnc(N)s3)ncnc2s1,65% (active),-20%,-4%,99% (active),inactive,inactive,inactive,inactive
CC(=O)Nc1ccc2[nH]cc(C3CCN(CCC4CCN(C(=O)/C=C/c5ccc(Cl)c(Cl)c5)CC4)CC3)c2n1,80% (active),16%,1%,101% (active),inactive,inactive,inactive,inactive
CN(C)c1cc(NC(=O)Nc2ccc(SC(F)(F)F)cc2)c2ccccc2n1,100% (active),22%,-4%,100% (active),inactive,inactive,inactive,inactive
CC(C)C(C(=O)n1ncc2c3c(N)nc(N)nc3ccc21)C(C)C,8%,67% (active),-8%,98% (active),inactive,inactive,inactive,inactive
C[C@H](Nc1nc(C(Oc2ccccc2)c2ccccc2)nc2[nH]ncc12)c1ccccc1 (stereo not given in full),56% (active),15%,-5%,100% (active),inactive,inactive,inactive,inactive
O=C(C=Cc1ccc(Cl)c(Cl)c1)NCCCCCN1CCC(CCCNS(=O)(=O)c2cccc(C(F)(F)F)c2)CC1,59% (active),99% (active),3%,100% (active),inactive,inactive,inactive,inactive
O=[N+]([O-])c1cccc(-c2ccc(C=NNc3cc(N4CCCC4)nc(N4CCCC4)n3)o2)c1,67% (active),-6%,0%,100% (active),inactive,inactive,inactive,inactive
CCN(CC)C(=O)c1cccc(/C=C/c2ccc(-c3c(C)[nH]c(C)c(Cl)c3=O)cc2)c1,96% (active),9%,6%,96% (active),inactive,inactive,inactive,inactive
Cc1oc(-c2ccccc2)nc1CCOc1ccc(C[C@H](Nc2ccccc2C(=O)c2ccccc2)C(=O)NCc2ccccn2)cc1,54% (active),-2%,-1%,88% (active),inactive,inactive,inactive,inactive
COc1ccc(CNC2CCN(C)CC2)cc1-c1ccc(S(=O)(=O)NCCc2ccccn2)c(C)c1,91% (active),7%,-2%,96% (active),inactive,inactive,inactive,inactive
CN1CCC[C@H]1COc1ccc(CN2CC[C@H](NC(=O)c3ccc(Cl)c(Cl)c3)C2)c2ccccc12,98% (active),47%,-3%,101% (active),inactive,inactive,inactive,inactive
O=C(Nc1ccc(Cl)cc1)N(CC1C[C@H]2CC[C@@H](C1)N2Cc1ccc(C(F)(F)F)cc1)c1ccc(N2CCOCC2)c(F)c1 (stereo not given in full),36%,31%,0%,85% (active),inactive,inactive,inactive,inactive
Cc1ccc2c(NN=Cc3ccccc3[N+](=O)[O-])cc(C)nc2c1,100% (active),13%,4%,102% (active),inactive,inactive,inactive,inactive
O=C(NCCCCCN1CCC(c2c[nH]c3ccccc23)CC1)c1ccc(-c2ccccc2)nc1,13%,43%,1%,87% (active),inactive,inactive,inactive,inactive
COc1cc(NC(=O)N2CCc3ccc(OCCN(C(C)C)C(C)C)cc32)cc(C(F)(F)F)c1,97% (active),6%,3%,102% (active),inactive,inactive,inactive,inactive
COc1ccc2nccc([C@@H](O)CN3CCC(NC(=O)CCC(=O)c4cc(C(C)(C)C)ccc4OC)CC3)c2c1,51% (active),26%,-9%,94% (active),inactive,inactive,inactive,inactive
O=C(NCc1cccc2ccccc12)[C@@H]1CCCN1C(=O)c1ccc(O)c(-c2ccc(Cl)c(Cl)c2)c1,71% (active),-4%,2%,98% (active),inactive,inactive,inactive,inactive
Cc1[nH]c(C)c(-c2ccc(OCc3cc(C(F)(F)F)cc(C(F)(F)F)c3)nc2)c(=O)c1Br,96% (active),28%,-2%,98% (active),inactive,inactive,inactive,inactive
O=c1[nH]c2c(c(O)c1[N+](=O)[O-])CCC2,1%,9%,-5%,97% (active),inactive,inactive,inactive,inactive
